The source of these data is PubChem BioAssay.

Molecules are shown by their SMILES.

Assay [1] concerns the target Tumor necrosis factor receptor superfamily member 10B (Homo sapiens) (UniProt O14763). Put plainly: viability loss of caspase-8 NB7 cells with TRAIL – with/without TRAIL, luminescence panel, confirmation (AID 651596). The note with it: NB7 neuroblastoma + caspase-8, TRAIL sensitization, NB7 Caspase-8, with TRAIL, mean of runs, at 10 µM, stronger effect = higher value.
Assay in assay [2]: as above
The note with it: NB7 neuroblastoma + caspase-8, without TRAIL, NB7 Caspase-8, without TRAIL, mean of runs, at 10 µM.

Tumor necrosis factor receptor superfamily member 10B (Homo sapiens), sequence (O14763 whole entry, looked up): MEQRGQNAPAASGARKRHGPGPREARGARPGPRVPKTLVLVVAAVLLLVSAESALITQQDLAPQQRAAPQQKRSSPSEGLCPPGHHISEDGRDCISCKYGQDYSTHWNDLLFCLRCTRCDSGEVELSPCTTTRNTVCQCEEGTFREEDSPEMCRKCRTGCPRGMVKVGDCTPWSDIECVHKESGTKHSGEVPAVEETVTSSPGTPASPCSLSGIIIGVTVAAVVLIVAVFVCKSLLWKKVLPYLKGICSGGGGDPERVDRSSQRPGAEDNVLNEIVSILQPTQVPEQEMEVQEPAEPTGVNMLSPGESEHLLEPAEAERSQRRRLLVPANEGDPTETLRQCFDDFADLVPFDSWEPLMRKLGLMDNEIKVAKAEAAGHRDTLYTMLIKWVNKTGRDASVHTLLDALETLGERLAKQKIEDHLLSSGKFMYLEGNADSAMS

Turning to `O=C(Nc1ccc2nc3ccccc3nc2c1)c1ccccc1`, the activity in assay [1] is 47%; in assay [2] it was 32.9%.

As for `O=C(CN1CCN(S(=O)(=O)c2ccc(F)cc2)CC1)Nc1ccc(Cl)c(C(F)(F)F)c1`, the values for the activity in assay [1] and in assay [2] were 24.1% and 31.8%, respectively.

As for `CN(C)S(=O)(=O)c1ccc(-c2csc(N/N=C/c3ccco3)n2)cc1`, the activity was 81% in assay [1] and 77.8% in assay [2].

As for `CC(C)c1onc(C(=O)N2CCN(c3ccc(F)cc3)CC2)c1[N+](=O)[O-]`, the activity came out at 78.8% in assay [1] and 87.6% in assay [2].

Consider `CCCCc1ccc(NC(=O)c2cnccn2)cc1`, for which the activity in assay [1] came out at 53.3%; in assay [2], 45.1%.

For the compound `Cc1cc(NC(=O)c2ccc3c(c2)OCO3)no1`, the activity in assay [1] was 46.2%; in assay [2], 48.3%.

Consider `O=c1oc2ccccc2cc1-c1csc(Nc2nc3c(F)cccc3s2)n1`, for which the activity turned out to be 11.9% in assay [1] and 5.5% in assay [2].

With `COc1ccc2nc(NC(=O)c3ccccc3F)sc2c1`, the activity in assay [1] was 78.1%; in assay [2], 73.8%.

For `Nc1ccccc1C#CC(=O)c1ccccc1`, the activity in assay [1] amounted to 33.9%; in assay [2], 94.2%.

With `CCc1ccc(Nc2n[n+](-c3ccccc3)c(-c3ccc(N(CC)CC)cc3)s2)cc1`, the activity in assay [1] stood at 45.2%; in assay [2], 41.2%.

For the compound `CCc1nnc(NC(=O)CSc2nc3c(cc2C#N)CCCC3)s1`, the activity in assay [1] amounted to 62.8%; in assay [2] it was 72.3%.

As for `CCOc1ccc(Nc2nc(N)nc(CCl)n2)cc1`, the activity in assay [1] is 99.5%; in assay [2], 99.3%.

For the compound `CCCn1c(Nc2nc3ccccc3n2C)nc2ccccc21`, the values for the activity in assay [1] and in assay [2] were 38.1% and 50.4%, respectively.

For `CSCCC(NC(=O)c1ccc(Cl)c([N+](=O)[O-])c1)C(=O)N1CCN(C/C=C/c2ccccc2)CC1` (centres undefined), the results for the activity in assay [1] and in assay [2] were 36.3% and 24.4%, respectively.

Take `Cc1ccccc1Nc1nn2c(=O)c3ccccc3nc2s1`: the activity worked out at 54.2% in assay [1] and 62.8% in assay [2].

On to `O=C(COc1ccc(Cl)cc1Cl)Nc1ccccc1F`, for which the activity in assay [1] was found to be 54.9%; in assay [2], 40.5%.

On to `COc1cc2sc3ccc(-c4ccc(CN5CCOCC5)cc4)cc3c(=O)c2cc1OC`, for which the values for the activity in assay [1] and in assay [2] were 46.9% and 41.8%, respectively.

Take `Brc1ccc(-c2cn3ccccc3n2)s1`: the activity in assay [1] stood at 52.6%; in assay [2], 38.7%.

With `Cc1ccc(S(=O)(=O)NC(=O)NC2=NC(C)(C)N(c3ccc(Cl)c(Cl)c3)C(N)=N2)cc1`, the activity in assay [1] was found to be 77.4%; in assay [2], 84.2%.

On to `Cc1cc(Br)ccc1OCCCCNCCO`, for which the activity in assay [1] worked out at 28.1%; in assay [2], 41.9%.

On to `O=C(Nc1ccc(-c2nc3ccccc3[nH]2)cc1)C1CCCO1` (centres undefined), for which the activity worked out at 79.5% in assay [1] and 71% in assay [2].

For the compound `COc1ccc2nc(-c3ccc(F)cc3)sc2c1`, the activity was 68.2% in assay [1] and 65.7% in assay [2].

For `CN(C)c1cccc(C(=O)N/N=C/c2ccccc2F)c1`, the activity in assay [1] was 82.8%; in assay [2], 73.2%.

On to `O=C(/C=C/c1ccc([N+](=O)[O-])cc1)Nc1ncc([N+](=O)[O-])s1`, for which the activity worked out at 69.1% in assay [1] and 68.5% in assay [2].

For `Cc1ccnc(NC(=S)NC(=O)c2ccco2)c1`, the results for the activity in assay [1] and in assay [2] were 65.5% and 57.7%, respectively.

With `C=CCNc1nc(NCc2ccc(NC(C)=O)cc2)c2sc(-c3ccccc3)cc2n1`, the values for the activity in assay [1] and in assay [2] were 46.1% and 43.1%, respectively.

`COC(=O)c1ccc2nc(-c3ccc4c(c3)OCO4)cn2c1`: the activity in assay [1] was 74.5%; in assay [2], 76%.

On to `Cc1ccc(-c2cn3c(=O)cc(C)[nH]c3n2)cc1`, for which the results for the activity in assay [1] and in assay [2] were 80.5% and 79.5%, respectively.

In the case of `COC(=O)c1ccc(N/C=C/C(=O)c2ccccc2)cc1`, the results for the activity in assay [1] and in assay [2] were 61.3% and 80.2%, respectively.

As for `C#CC(=O)N(c1ccc(OC)cc1OC)C(C(=O)NC1CCCC1)c1cccs1` (centres undefined), the activity in assay [1] stood at 99%; in assay [2] it was 99.6%.

With `O=C(NCc1cc(C(F)(F)F)ccc1Cl)c1cccc2c1C(=O)c1ccc(N3CCC(N4CCCCC4)CC3)cc1S2(=O)=O`, the activity in assay [1] turned out to be 93%; in assay [2], 93.6%.

Consider `OC(c1cc(-c2cccc(Cl)c2)nc2ccccc12)C1CCCCN1` (centres undefined), for which the activity amounted to 71.2% in assay [1] and 82.1% in assay [2].

Take `O=C(CCl)N1c2ccccc2CCc2ccccc21`: the activity turned out to be 99.8% in assay [1] and 99.7% in assay [2].

Regarding `CCc1ccc(/C=N/NC(=O)c2ccccn2)cc1`, the activity in assay [1] stood at 83.9%; in assay [2], 73%.

Consider `CC(C)(C)C1CCc2sc(C(=O)NNC(=O)CCl)cc2C1` (centres undefined), for which the activity in assay [1] was 98.8%; in assay [2], 95.6%.

As for `Cc1ccnc(NC(=S)NC(=O)c2cccs2)c1`, the activity in assay [1] came to 90%; in assay [2], 87.7%.

With `CCC(=O)Nc1ccc(NC(=O)c2ccco2)cc1`, the activity in assay [1] is 35.1%; in assay [2] it was 41.4%.

Take `COc1ccc2[nH]c(-c3ccc(C)cc3)cc(=O)c2c1`: the activity in assay [1] was 87.4%; in assay [2], 87.8%.

For `Cc1cccc(NC2=NC(C)(C)N=C(N)N2)c1`, the activity turned out to be 82.5% in assay [1] and 83.2% in assay [2].

As to `O=S1(=O)CC(c2ccccc2)=NN=C(c2ccccc2)C1`, the activity is 79% in assay [1] and 75.8% in assay [2].

Turning to `c1ccc2c(c1)COc1c3cc4c(cc3nn1-2)OCO4`, the activity came out at 67.7% in assay [1] and 53.8% in assay [2].

`O=C(N/N=C1\CCc2ccccc21)c1ccccc1O`: the activity in assay [1] turned out to be 53.7%; in assay [2], 62.4%.

For `COC(=O)c1cc(OCC(=O)Nc2ccc3c(c2)CCC3)cc(C(=O)OC)c1`, the figures for the activity in assay [1] and in assay [2] were -14.7% and -57.5%, respectively.

Consider `CCc1cc2c(COC(=O)CCNS(=O)(=O)c3cccc(C(F)(F)F)c3)cc(=O)oc2cc1O`, for which the values for the activity in assay [1] and in assay [2] were 23.9% and 3.52%, respectively.

Regarding `CN1CCN(Cc2nc3ccccc3c(=O)n2Cc2nc(-c3ccc4ccccc4c3)cs2)CC1`, the activity in assay [1] was determined as 67.3%; in assay [2] it was 91.5%.

`Cc1onc(-c2ccccc2Cl)c1C(=O)O/N=C(\N)c1ccccc1`: the activity in assay [1] stood at 99%; in assay [2] it was 98.1%.

On to `CNC(=O)c1cc(Oc2ccc(NC(=O)Nc3ccc(Cl)c(C(F)(F)F)c3)cc2)ccn1`, for which the activity in assay [1] was 88.9%; in assay [2], 63.2%.
